Laboratory results published in PubChem BioAssay (NCATS).
Results filed as inconclusive are left out. A call without a number means that no potency is given here. The source made the active and inactive calls. Calls follow the shape of the dose curve; as a rule, active = well fitted curve in the direction sought with a large enough effect; inconclusive = small, poorly fitted or top-dose-only effect, or another doubt; inactive = no such curve, though single readings can be large; an effect the other way counts as inactive or inconclusive.

Legend:
[1] = qHTS of pediatric cancer cell lines to identify multiple opportunities for drug repurposing: Primary screen for NB-EBc1 cells (AID 1347095); also: potency is read from the fitted curve at half-maximal effect
Summary of the method: (§1)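 Cells seeded at 500-1,000 cells/well in growth media, rested 5 hours at 37 degrees C, 5% CO2, then dosed; MIPE compounds at 11-point (from 0.78 nM) and NPC at 8-point (from 0.59 nM) final concentrations. Viability by CellTiter-Glo luminescence after 48 hours.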

[2] = qHTS of pediatric cancer cell lines to identify multiple opportunities for drug repurposing: Primary screen for U-2 OS cells (AID 1347096); also: nearly all actives have a fitted effect of over 50% in size; also: potency is read from the fitted curve at half-maximal effect
Summary of the method: (§2)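 Viability after 48 h compound treatment at 37C, 500-1,000 cells/well, read as ATP luminescence with CellTiter-Glo. Primary screens used 11-point (MIPE, 0.78 nM-46 µM) or 8-point (NPC, 0.59 nM-46 µM) final concentrations; follow-up screens used 11-point dilutions.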

[3] = qHTS of pediatric cancer cell lines to identify multiple opportunities for drug repurposing: Primary screen for Saos-2 cells (AID 1347097); also: nearly all actives have a fitted effect of over 40% in size; also: potency is read from the fitted curve at half-maximal effect
Summary of the method: as §1

[4] = qHTS of pediatric cancer cell lines to identify multiple opportunities for drug repurposing: Primary screen for SK-N-SH cells (AID 1347098); also: nearly all actives have a fitted effect of over 65% in size; also: potency is read from the fitted curve at half-maximal effect
Summary of the method: (§3)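 Cells (500-1,000/well) rested 5 h, then received compounds for 48 h; metabolically active cells were measured by CellTiter-Glo luminescence. Final concentrations spanned up to 46 µM (MIPE, 11-point) or 0.59 nM-46 µM (NPC, 8-point) in primary screens, 11-point in follow-ups.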

[5] = qHTS of pediatric cancer cell lines to identify multiple opportunities for drug repurposing: Primary screen for NB1643 cells (AID 1347099); also: nearly all actives have a fitted effect of over 50% in size; also: potency is read from the fitted curve at half-maximal effect
Summary of the method: as §1

[6] = qHTS of pediatric cancer cell lines to identify multiple opportunities for drug repurposing: Primary screen for LAN-5 cells (AID 1347100); also: potency is read from the fitted curve at half-maximal effect
Summary of the method: as §2

[7] = qHTS of pediatric cancer cell lines to identify multiple opportunities for drug repurposing: Primary screen for BT-12 cells (AID 1347101); also: nearly all actives have a fitted effect of over 25% in size; also: potency is read from the fitted curve at half-maximal effect
Summary of the method: as §3

[8] = qHTS of pediatric cancer cell lines to identify multiple opportunities for drug repurposing: Primary screen for Rh18 cells (AID 1347102); also: nearly all actives have a fitted effect of over 65% in size; also: potency is read from the fitted curve at half-maximal effect
Summary of the method: as §2

[9] = qHTS of pediatric cancer cell lines to identify multiple opportunities for drug repurposing: Primary screen for RD cells (AID 1347104); also: nearly all actives have a fitted effect of over 55% in size; also: potency is read from the fitted curve at half-maximal effect
Summary of the method: as §1

[10] = qHTS of pediatric cancer cell lines to identify multiple opportunities for drug repurposing: Primary screen for MG 63 (6-TG R) cells (AID 1347105); also: nearly all actives have a fitted effect of over 50% in size; also: potency is read from the fitted curve at half-maximal effect
Summary of the method: as §1

[11] = qHTS of pediatric cancer cell lines to identify multiple opportunities for drug repurposing: Primary screen for control Hh wild type fibroblast cells (AID 1347106);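 also: series mostly up to about 46 µM; a drop in luminescence marks cytotoxicity and a rise apparent proliferation; nearly all actives have a fitted effect of over 55% in size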
Summary of the method: as §2

[12] = qHTS of pediatric cancer cell lines to identify multiple opportunities for drug repurposing: Primary screen for Rh41 cells (AID 1347108); also: nearly all actives have a fitted effect of over 70% in size; also: potency is read from the fitted curve at half-maximal effect
Summary of the method: as §1

[13] = qHTS of pediatric cancer cell lines to identify multiple opportunities for drug repurposing: Primary screen for Rh30 cells (AID 1347107); also: nearly all actives have a fitted effect of over 75% in size; also: potency is read from the fitted curve at half-maximal effect
Summary of the method: as §2

[14] = qHTS of pediatric cancer cell lines to identify multiple opportunities for drug repurposing: Primary screen for OHS-50 cells (AID 1347103); also: nearly all actives have a fitted effect of over 40% in size
Summary of the method: as §3

[15] = qHTS of pediatric cancer cell lines to identify multiple opportunities for drug repurposing: Confirmatory screen for A673 cells (AID 1347110); also: nearly all actives have a fitted effect of over 65% in size; also: potency is read from the fitted curve at half-maximal effect
Summary of the method: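 A673 cells seeded at 500-1,000 cells/well, rested 5 h, then dosed; primary MIPE 11-point (0.78 nM to 46 µM), NPC (0.59 nM to 46 µM); confirmatory 11-point. CellTiter-Glo luminescence after 48 h.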

[16] = qHTS of pediatric cancer cell lines to identify multiple opportunities for drug repurposing: Confirmatory screen for SK-N-MC cells (AID 1347111);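 also: potency is read from the fitted curve at half-maximal effect; cells exposed to compound for 48 h before the readout; nearly all actives have a fitted effect of over 70% in size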
Summary of the method: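 SK-N-MC cells at 500-1,000 cells/well in growth media were pre-incubated 5 h, then exposed to compounds at 11-point dilutions for 48 h at 37 degrees C, 5% CO2. Viability was read as CellTiter-Glo luminescence.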

[17] = qHTS of pediatric cancer cell lines to identify multiple opportunities for drug repurposing: Confirmatory screen for NB-EBc1 cells (AID 1347115); also: nearly all actives have a fitted effect of over 45% in size
Summary of the method: as §2

[18] = qHTS of pediatric cancer cell lines to identify multiple opportunities for drug repurposing: Confirmatory screen for NB1643 cells (AID 1347109); also: nearly all actives have a fitted effect of over 45% in size
Summary of the method: as §2

[19] = qHTS of pediatric cancer cell lines to identify multiple opportunities for drug repurposing: Confirmatory screen for DAOY cells (AID 1347114); also: nearly all actives have a fitted effect of over 65% in size
Summary of the method: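 Viability measured as metabolically active cells via CellTiter-Glo luminescence following 48 hours of compound exposure, 11-point dilutions in confirmatory testing. 500-1,000 cells/well plated 5 hours before dosing; controls were DMSO and 2.3 µM bortezomib.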

Row | SMILES | Potency [1] | Potency [2] | Potency [3] | Potency [4] | Potency [5] | Potency [6] | Potency [7] | Potency [8] | Potency [9] | Potency [10] | Potency [11] | Potency [12] | Potency [13] | Potency [14] | Potency [15] | Potency [16] | Potency [17] | Potency [18] | Potency [19]
1 | C[N+](C)(CCOc1ccccc1)Cc1cccs1 | inactive | inactive | inactive | inactive | inactive | inactive | inactive | inactive | inactive | inactive | inactive | inactive |  |  |  |  |  |  | 
2 | CN1CCC(=C2c3ccccc3CCc3cccnc32)CC1 | inactive | inactive | inactive | inactive | inactive | inactive | inactive | inactive | inactive | inactive | inactive | inactive | inactive |  |  |  |  |  | 
3 | CCCc1ncc(C(=O)O)s1 | inactive | inactive | inactive | inactive | inactive | inactive | inactive | inactive | inactive | inactive | inactive | inactive | inactive |  |  |  |  |  | 
4 | Cc1ccc(O)cc1 | inactive | inactive | inactive | inactive | inactive | inactive | inactive |  | inactive | inactive | inactive | inactive | inactive | inactive |  |  |  |  | 
5 | Cc1cc2nc3ccc(=[N+](C)C)cc-3sc2cc1N | 10.6 µM (active) | 21.1 µM (active) | 2.99 µM (active) | 10.9 µM (active) | 5.96 µM (active) | 1.33 µM (active) | 15.5 µM (active) | 2.99 µM (active) | 4.73 µM (active) | 13.3 µM (active) | inactive | 5.96 µM (active) | 15 µM (active) |  |  |  |  |  | 
6 | NC(=O)NS(=O)(=O)c1ccc(Cl)cc1 | inactive | inactive | inactive | inactive | inactive | inactive | inactive |  | inactive |  | inactive | inactive | inactive | inactive |  |  |  |  | 
7 | COc1ccccc1OCC1CNC(=O)O1 (configuration not stated) | inactive | inactive | inactive | inactive | inactive | inactive | inactive | inactive | inactive | inactive | inactive | inactive | inactive |  |  |  |  |  | 
8 | CC(=O)OCC(=O)Nc1cc(C#N)cc(NC(=O)COC(C)=O)c1Cl | inactive | inactive | inactive | inactive | inactive | inactive | inactive |  | inactive | inactive | inactive | inactive | inactive | inactive |  |  |  |  | 
9 | CCCCN(CCCC)C(C(N)=O)c1ccc(OC)cc1 (configuration not stated) | inactive | inactive | inactive | inactive | inactive | inactive | inactive | inactive | inactive | inactive | inactive | inactive | inactive |  |  |  |  |  | 
10 | O=C(CO)[C@@H](O)[C@H](O)[C@@H](O)CO | inactive | inactive | inactive | inactive | inactive | inactive |  | inactive | inactive | inactive | inactive |  | inactive | inactive |  |  |  |  | 
11 | N#CC1(c2ccc(F)cc2)CCC(=O)CC1 | inactive | inactive | inactive | inactive | inactive | inactive | inactive |  | inactive | inactive | inactive | inactive | inactive | inactive |  |  |  |  | 
12 | Cc1ccc(C(=O)Oc2ccc(C(O)CNC(C)(C)C)cc2OC(=O)c2ccc(C)cc2)cc1 (configuration not stated) | inactive | inactive | inactive | inactive | 0.001 µM (active) | inactive | 6.17 µM (active) | inactive |  | inactive | inactive | inactive | inactive |  | 0.0928 µM (active) | 11.7 µM (active) | inactive |  | 
13 | CC(C)C(=O)OCc1cccc(OC(=O)[C@@H]2N3C(=O)[C@@H](NC(=O)Cc4ccccc4)[C@H]3SC2(C)C)c1 | inactive | inactive | inactive | inactive | inactive | inactive | inactive | inactive | inactive | inactive |  | inactive | inactive |  |  |  |  |  | 
14 | COc1cc2c(cc1OC)C(=O)CC2 | inactive | inactive | inactive | inactive | inactive | inactive | inactive | inactive | inactive | inactive |  | inactive | inactive |  |  |  |  |  | 
15 | O=C(O)C1CCC1 | inactive | inactive | inactive | inactive | inactive | inactive |  | inactive | inactive | inactive | inactive | inactive | inactive | inactive |  |  |  |  | 
16 | CCN(CC)CC(=O)OCC(=O)[C@@]1(O)CC[C@H]2[C@@H]3CCC4=CC(=O)CC[C@]4(C)[C@H]3[C@@H](O)C[C@@]21C | inactive | inactive | inactive | inactive | inactive | inactive | inactive |  | inactive | inactive | inactive | inactive | inactive | inactive | inactive |  | inactive | inactive | inactive
17 | C/C(=C1\CCOC(=O)S1)N(C=O)Cc1cnc(C)nc1N | inactive | inactive | inactive | inactive | inactive | inactive | inactive | inactive | inactive | inactive |  |  | inactive |  |  |  |  |  | 
18 | CC(C)NC(=O)c1ccc(C=O)cc1 | inactive | inactive | inactive | inactive | inactive | inactive | inactive | inactive | inactive |  | inactive | inactive | inactive |  |  |  |  |  | 
